Active and inactive are the calls of the source.
Experiments:
[1] = optical density shifts of acrAB sulA E. coli – strain DRC41, OD650, 48 h, E. coli filamentation inducer project, primary screen (AID 1152); settings: higher = more signal, called active from +8 up or from −8 down;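 note: E. coli MC1000 strain DRC41 lacking acrAB efflux pump and sulA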
[2] = probe aLefty1 binding on compound microarray – biochemical, small-molecule microarray, 635/667 nm fluorescence, primary screen (AID 1153); settings: higher = more signal;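 note: score merges spot fluorescence with signal-to-noise ratio from the scanned slide images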
[3] = plasmodial surface anion channel blockers, osmotic lysis – cell-based, P. falciparum Indochina, OD700, 1 h, primary screen (AID 1154); settings: P. falciparum Indochina infected RBC osmotic lysis, higher = more signal, called active from +8 up or from −8 down
[4] = plasmodial surface anion channel blockers, osmotic lysis – cell-based, P. falciparum Indochina, OD700, 2 h, primary screen (AID 1155);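 note: lysis reports solute entry through the parasite surface anion channel PSAC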; settings: P. falciparum Indochina infected erythrocytes, higher = more signal, called active from +8 up or from −8 down
[5] = changes in parasitized red cell lysis, either direction – P. falciparum Indochina, OD700, 3 h, PSAC antagonist project, primary screen (AID 1156); settings: P. falciparum-infected erythrocytes, osmotic lysis, higher = more signal, called active from +8 up or from −8 down
[6] = plasmodial surface anion channel blockers, osmotic lysis – cell-based, P. falciparum Indochina, OD700, 18 h, primary screen (AID 1157); settings: P. falciparum Indochina infected erythrocytes, osmotic lysis OD700, 18 h; higher = more signal, called active from +8 up or from −8 down
[7] = S6 kinase pathway phospho-S6 level changes – cell-based, A549, cytoblot, luminescence, serum-stimulated, primary screen (AID 1158); settings: 5 h, higher = more signal;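 note: serum-stimulated A549 lung adenocarcinoma cells; signal is phosphorylated S6 detected by cytoblot immunostaining with HRP secondary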
[8] = target: NADPH oxidase 2 (Homo sapiens) (UniProt P04839); test: compounds shifting NOX2 Amplex Red fluorescence – cell-based, HEK293-NOX2, PMA-stimulated, NOX inhibitor project, primary screen (AID 1159); settings: 45 min, higher = more signal, called active from +8 up or from −8 down; note: test concentration not given here
Sequence of NADPH oxidase 2 (Homo sapiens) (P04839 whole entry, looked up): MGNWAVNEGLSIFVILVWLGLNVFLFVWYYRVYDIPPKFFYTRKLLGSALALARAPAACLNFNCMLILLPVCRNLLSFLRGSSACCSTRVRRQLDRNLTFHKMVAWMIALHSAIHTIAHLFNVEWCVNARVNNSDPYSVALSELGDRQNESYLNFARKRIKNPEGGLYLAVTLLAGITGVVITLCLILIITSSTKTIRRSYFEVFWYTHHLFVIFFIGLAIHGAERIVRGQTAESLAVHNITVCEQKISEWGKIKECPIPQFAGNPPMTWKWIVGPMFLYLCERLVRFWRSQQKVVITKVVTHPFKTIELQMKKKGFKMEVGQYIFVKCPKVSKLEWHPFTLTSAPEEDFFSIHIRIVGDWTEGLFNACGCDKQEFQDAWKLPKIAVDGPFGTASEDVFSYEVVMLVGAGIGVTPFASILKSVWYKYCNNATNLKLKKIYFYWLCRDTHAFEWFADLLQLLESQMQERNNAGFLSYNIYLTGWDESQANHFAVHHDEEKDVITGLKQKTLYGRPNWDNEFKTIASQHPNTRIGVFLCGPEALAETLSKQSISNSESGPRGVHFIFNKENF

[9] = target: NADPH oxidase 4 (Homo sapiens) (UniProt Q9NPH5); test: compounds shifting NOX4 Amplex Red fluorescence – cell-based, HEK293-NOX4, tetracycline-induced, NOX inhibitor project, primary screen (AID 1160); settings: HEK293-NOX4, Amplex Red H2O2 fluorescence, 45 min; higher = more signal, called active from +8 up or from −8 down
Sequence of NADPH oxidase 4 (Homo sapiens) (Q9NPH5 whole entry, looked up): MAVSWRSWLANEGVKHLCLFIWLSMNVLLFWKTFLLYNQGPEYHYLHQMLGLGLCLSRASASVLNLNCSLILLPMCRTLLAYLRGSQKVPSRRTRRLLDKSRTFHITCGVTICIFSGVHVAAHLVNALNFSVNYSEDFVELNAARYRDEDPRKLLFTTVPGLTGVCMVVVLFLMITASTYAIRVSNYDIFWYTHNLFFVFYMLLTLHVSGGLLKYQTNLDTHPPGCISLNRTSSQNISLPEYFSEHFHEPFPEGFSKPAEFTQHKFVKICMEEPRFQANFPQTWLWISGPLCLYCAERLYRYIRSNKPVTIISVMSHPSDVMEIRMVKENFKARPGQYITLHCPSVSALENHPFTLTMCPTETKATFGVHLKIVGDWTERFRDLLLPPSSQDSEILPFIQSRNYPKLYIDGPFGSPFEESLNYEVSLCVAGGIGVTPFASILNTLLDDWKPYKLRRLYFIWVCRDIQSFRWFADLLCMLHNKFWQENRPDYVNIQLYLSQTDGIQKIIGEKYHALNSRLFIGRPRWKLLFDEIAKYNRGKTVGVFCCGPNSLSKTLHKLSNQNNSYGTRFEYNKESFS

[10] = target: NADPH oxidase 5 (Homo sapiens) (UniProt Q96PH1); test: compounds shifting NOX5 Amplex Red fluorescence – cell-based, HEK293-NOX5, NOX inhibitor project, primary screen (AID 1161); settings: HEK293-NOX5, ionomycin, 45 min, higher = more signal
Sequence of NADPH oxidase 5 (Homo sapiens) (Q96PH1 whole entry, looked up): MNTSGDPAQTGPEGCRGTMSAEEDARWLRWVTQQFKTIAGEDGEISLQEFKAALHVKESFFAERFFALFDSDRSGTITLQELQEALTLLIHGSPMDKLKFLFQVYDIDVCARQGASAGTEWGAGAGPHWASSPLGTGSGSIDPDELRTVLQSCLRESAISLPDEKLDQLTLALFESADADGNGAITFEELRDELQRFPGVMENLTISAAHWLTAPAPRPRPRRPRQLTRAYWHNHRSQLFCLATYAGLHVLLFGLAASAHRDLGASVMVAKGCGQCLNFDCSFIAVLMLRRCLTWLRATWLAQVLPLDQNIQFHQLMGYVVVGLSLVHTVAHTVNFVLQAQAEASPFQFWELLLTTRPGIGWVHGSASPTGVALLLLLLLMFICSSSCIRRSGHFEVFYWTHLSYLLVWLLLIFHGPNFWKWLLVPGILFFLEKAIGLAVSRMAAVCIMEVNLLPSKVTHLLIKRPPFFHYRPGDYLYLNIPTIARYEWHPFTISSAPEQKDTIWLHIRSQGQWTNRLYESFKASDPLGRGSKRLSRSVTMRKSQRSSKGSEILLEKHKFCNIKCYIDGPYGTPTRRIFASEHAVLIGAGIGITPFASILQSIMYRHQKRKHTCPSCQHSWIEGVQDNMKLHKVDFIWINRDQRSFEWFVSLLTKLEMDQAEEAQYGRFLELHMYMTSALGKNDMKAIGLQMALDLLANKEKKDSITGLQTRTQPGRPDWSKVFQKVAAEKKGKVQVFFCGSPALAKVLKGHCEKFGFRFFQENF

[11] = compound effects on lung adenocarcinoma cell viability – A549, calcein-AM fluorescence, 48 h, basal, profiling panel (AID 1162); settings: higher = more signal; note: test concentration not given here
[12] = compound effects on differentiated 3T3-L1 adipocyte viability – cell-based, 3T3-L1 adipocytes, calcein-AM fluorescence, 48 h, basal, profiling panel (AID 1163); settings: 3T3-L1 adipocytes viability, higher = more signal; note: test concentration not given here
[13] = compound effects on hepatocellular carcinoma cell viability – HepG2, calcein-AM fluorescence, 48 h, basal, profiling panel (AID 1164); settings: higher = more signal; note: test concentration not given here
[14] = compound effects on multiple myeloma cell viability – MM1S, calcein-AM fluorescence, 48 h, basal, profiling panel (AID 1165); settings: higher = more signal;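 note: viability of MM1S multiple myeloma cells under basal unstimulated conditions; test concentration not given here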
[15] = calcein-AM signal in unstimulated myeloma cells – cell-based, calcein-AM fluorescence, 48 h, PK04 Diversity Set, profiling panel (AID 1166); settings: RPMI8226 myeloma viability, higher = more signal;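 note: cells grown under basal conditions without added stimulus; test concentration not given here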
[16] = JC-1 mitochondrial signal, unstimulated HepG2 cells – cell-based, JC-1 fluorescence, 24 h, 100 nL compound, profiling panel (AID 1167); settings: HepG2 mitochondrial potential, higher = more signal; note: test concentration not given here
[17] = JC-1 mitochondrial signal, unstimulated adipocytes – cell-based, JC-1 fluorescence, 3T3-L1 adipocytes, 24 h, 100 nL compound, profiling panel (AID 1168); settings: JC-1 mitochondrial fluorescence, higher = more signal, called active from +8 up or from −8 down; note: test concentration not given here
[18] = JC-1 mitochondrial signal, unstimulated myeloma cells – cell-based, JC-1 fluorescence, RPMI8226, 24 h, 100 nL compound, profiling panel (AID 1169); settings: JC-1 mitochondrial potential fluorescence, higher = more signal; note: test concentration not given here
[19] = JC-1 mitochondrial signal, unstimulated MM1S myeloma – cell-based, JC-1 fluorescence, 24 h, 100 nL compound, profiling panel (AID 1170); settings: MM1S mitochondrial potential, higher = more signal; note: test concentration not given here
[20] = resazurin metabolic signal in A549 cells – cell-based, resazurin fluorescence, 24 h, PK04 Diversity Set, profiling panel (AID 1171); settings: A549 viability, higher = more signal, called active from +8 up or from −8 down; note: test concentration not given here

SMILES	z-score [1]	composite z-score [2]	z-score [3]	z-score [4]	z-score [5]	z-score [6]	z-score [7]	z-score [8]	z-score [9]	z-score [10]	z-score [11]	z-score [12]	z-score [13]	z-score [14]	z-score [15]	z-score [16]	z-score [17]	z-score [18]	z-score [19]	z-score [20]
CN1C2C=C(CCCO)C(C3C(=O)N(C(N)=O)C(=O)C32)C1c1cccs1 (stereo not given)	-0.214 (inactive)	-0.101	1.12 (inactive)	0.273 (inactive)	0.13 (inactive)	0.431 (inactive)	-0.633	0.824 (inactive)	-0.845 (inactive)	0.259	-0.452	-0.086	-0.099	-0.542	0.204	-0.742	-1 (inactive)	1.17	-0.0274	-0.268 (inactive)
COC(=O)[C@@]1(Cc2ccc(OC)cc2)[C@H]2c3cc(C(=O)N(C)C)n(CCc4c[nH]c5ccc(O)cc45)c3C[C@H]2CN1C(=O)c1ccccc1	-1.58 (inactive)	0.825	4.25 (inactive)	1.25 (inactive)	0.396 (inactive)	1.23 (inactive)	0.092	0.689 (inactive)	0.0624 (inactive)	1.14	-1.66	-0.737	0.197	-1.98	-1.32	0.941	-0.966 (inactive)	-0.564	-1.37	-1.33 (inactive)
C=CCC(OC(C)=O)[C@@H]1[C@@H](N(Cc2cc3ccccc3o2)C(=O)Cc2ccc(F)cc2)c2cc(OCCCO)ccc2N1C(=O)c1ccc2ccccc2n1 (stereo not given in full)	-0.548 (inactive)	-0.0984	1.05 (inactive)	0.213 (inactive)	-0.627 (inactive)	-0.0096 (inactive)	-0.53	0.259 (inactive)	0.642 (inactive)	1.28	-0.153	1.2	1.09	0.466	-0.553	1.72	-0.528 (inactive)	-0.131	0.288	0.642 (inactive)
C[C@@H](OCc1ccccc1)C1NC(=O)[C@@]23C(=O)N[C@@H](Cc4ccccc4)C2[C@H](C)[C@@]2(C)O[C@H]2C3/C=C/C/C=C\CNC(=O)CNC1=O (stereo not given in full)	-0.824 (inactive)	-0.012	1.53 (inactive)	0.095 (inactive)	0.543 (inactive)	-0.0634 (inactive)	-0.213	1.01 (inactive)	1.32 (inactive)	1.56	0.758	1.41	-0.762	0.125	-1.25	-0.332	-0.475 (inactive)	0.158	0.146	-0.694 (inactive)
C=C(CCCC)/C(=C/C[C@@H](OC(C)=O)c1ccc(CO)o1)c1cc(C(=O)OC)ccc1OC	-0.132 (inactive)	-0.0011	9.64 (active)	0.938 (inactive)	1.3 (inactive)	0.553 (inactive)	0.476	0.615 (inactive)	-0.832 (inactive)	-1.18	0.813	-0.504	0.882	-1.81	-0.564	0.152	-0.573 (inactive)	0.507	-1.36	0.111 (inactive)
CC(C)N1CC=CC23O[C@@H]4C=CCCOC(=O)C4[C@H]2C(=O)N(CCO)[C@@H]3C1=O (stereo not given in full)	2.1 (inactive)	-0.357	0.326 (inactive)	0.568 (inactive)	1.03 (inactive)	0.406 (inactive)	0.468	1.37 (inactive)	0.509 (inactive)	1.54	-0.555	-0.0175	-2.03	0.506	0.0275	-0.333	0.5 (inactive)	1	0.862	1.06 (inactive)
CCCC[C@@H]1C[C@H]1[C@@H](NC(=O)c1cccnc1)c1ccc(-c2ccccc2)cc1	-2.22 (inactive)	-0.105	3.12 (inactive)	0.818 (inactive)	0.219 (inactive)	0.445 (inactive)	-0.0675	-1.01 (inactive)	-1.52 (inactive)	0.353	-1.42	-0.438	-0.886	-1.14	-2.21	-0.608	-1.18 (inactive)	-0.642	-1.13	3.07 (inactive)
COCCOC(=O)N1C(=O)[C@@]2(c3cc(C#CC4(O)CCCCCC4)ccc31)[C@H](C(N)=O)[C@H]1C(=O)O[C@H](c3ccccc3)[C@H](c3ccccc3)N1[C@@H]2c1ccccc1OCCO	0.127 (inactive)	-1.03	4.94 (inactive)	2.11 (inactive)	3.54 (inactive)	1.62 (inactive)	0.563	2.63 (inactive)	0.164 (inactive)	0.38	-1.86	0.73	-4.88	-3.42	-4.59	-2.32	1.57 (inactive)	-1.17	-1.7	-2.63 (inactive)
C=C(/C(=C/C[C@@H](OC(=O)c1ccncc1)c1ccc(OCCO)cc1)c1cc(C(=O)OC)ccc1OC)C(C)C	0.927 (inactive)	-0.0984	17.9 (active)	2.79 (inactive)	2.56 (inactive)	1.02 (inactive)	0.596	-2.45 (inactive)	-1.24 (inactive)	-1.86	-0.738	0.61	0.391	-0.166	0.687	2.81	0.436 (inactive)	-0.177	-0.744	1.4 (inactive)
